Laboratory results taken from PubChem BioAssay (NCI).
This is part of a sample that, as a whole, favours compounds with a hit. Of some 83,000 tested, about 20% had one in any assay.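 Interpretation: 100, growth as untreated; towards 0, rising growth inhibition; 0, no net growth; 0 to -100, cell death. Compounds scoring below 10 were considered active.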 A number with no mark means an inactive call. The source made the active and inactive calls.

These compounds were tested on SK-MEL-2 melanoma (assay: NCI-60 one-dose screen, 48 h (100 = growth as untreated, 0 = no growth, -100 = all killed)). Details: 10 µM unless noted.
Description: Growth inhibition of the SK-MEL-2 human tumor cell line is measured as a screen for anti-cancer activity. Cells are grown in 96 well plates and exposed to the test compound for 48 hours. Compounds are tested at a single concentration, which is 10^-5 M for most compounds. The reported endpoint is percent growth (GI% or GIPRCNT), where numbers from 0 - 100% represent growth inhibition, and numbers from -100% - 0 represent cell death. For example, a value of 40 represents 60% growth inhibition. A value of 0 means no net growth occurred over the course of the experiment. A value of -40 indicates 40% of cells at the beginning of the experiment died by the end of the experiment. A value of -100 means all cells are dead at the end of the experiment.
NCI-60 Human Tumor Cell Lines Screen was performed using the standard one-dose NCI protocol, which is described in more detail at https://dtp.cancer.gov/discovery_development/nci-60/default.htm.
Compounds with GIPRCNT values below 10 were considered active. Activity score was based on GIPRCNT using the following formula: […]
Score is 0 for GIPRCNT values of 100 or above, 50 for GIPRCNT values of 0, and 100 for GIPRCNT values of -100.

Row | Structure (SMILES) | growth
1 | COc1ccc2c(c1)CC[C@H](O)/C2=C/c1cc(OC)c(OC)c(OC)c1 | 43.5%
2 | O=C1/C(=C\c2ccc3nccnc3c2)SC(=S)N1CCc1ccc(O)cc1 | 97.1%
3 | N#Cc1ccc(O)c(C2=NCC(c3ccccc3)O2)c1 (stereo not given) | 50.6%
4 | O=C(Nc1ccc(Oc2cccc(F)c2)c(Cl)c1)c1cccnc1 | 36.5%
5 | CN(C)c1ccc(-c2c(C#N)c(N)nn2C(=O)c2ccc(NC(=O)c3ccccn3)cc2)cc1 | 105%
6 | CCOC(=O)C1=C(c2ccccc2)N=C2SC=C(c3ccc(Cl)cc3)N2C1c1ccc(Cl)cc1 (stereo not given) | 98.2%
7 | CCCCCOC(=O)c1c(C)[nH]c(/C=C2\N=C(c3ccc[nH]3)C=C2OC)c1C | -71.2% (active)
8 | CCCCCN1C(=O)/C(=c2\sc3n(c2=O)C2C(NN=3)N(CC)C(=O)N2CC)c2ccccc21 (stereo not given) | 21.3%
9 | Cc1c(-c2ccc(O)cc2)n(Cc2ccc(OCCN3CCCCCC3)cc2)c2ccc(O)cc12 | 106%
10 | C#CCOc1cccc(Nc2ncnc3cc(NC(=O)C=C)ccc23)c1 | 25.3%
11 | CCOC(=O)c1c(C(=O)c2cn(C)c3ccc(Br)cc23)c(-c2cn(C)c3ccc(Br)cc23)n(NC(=O)OC(C)(C)C)c1C | 57.8% [100 µM]
12 | C#CCNC(=O)[C@H](CC)[C@H]1CC[C@H](C)[C@H]([C@@H](C)[C@H](O)[C@H](C)C(=O)[C@H](CC)C2O[C@]3(C=CC(=O)[C@]4(CC[C@@](C)([C@H]5CC[C@](O)(CC)[C@H](C)O5)O4)O3)[C@H](C)C[C@@H]2C)O1 (stereo not given in full) | 45%
13 | CC(C)C1=NOC(=O)C1=Cc1cn(-c2ccccc2)nc1-c1ccc(F)cc1 | 94.6%
14 | Cc1sc2nc(NCCc3c[nH]c4ccc(Cl)cc34)[nH]c(=O)c2c1C | 78.5%
15 | O=C(OC(CO)C(=O)NC12CC3CC(CC(C3)C1)C2)c1ccc(Cl)cc1 (stereo not given) | 106%
16 | N=C(N)c1ccc(-c2ccc(-c3ccc(Cl)c(Cl)c3)s2)nc1 | 102%
17 | O=C(Nc1cccc(-c2ccc(Cl)c(C(F)(F)F)c2)c1)C1CCN(Cc2cccc3cccnc23)CC1 | 31.6%
18 | CC(=O)N1N=C(c2ccc(Nc3nc(Nc4ccccc4)nc(Nc4ccccc4)n3)cc2)CC1c1ccccc1 (stereo not given) | 58.6%
19 | COc1cc(/C=C/C(=O)c2ccc(F)cc2)ccc1OCCCCOc1ccc(/C=C/C(=O)c2c(C)nc3ccccc3c2C)cc1OC | 50.5%
20 | COC1=CC(c2ccc[nH]2)=N/C1=C\c1[nH]c(C)c(CC(=O)NCc2ccccc2)c1C | 16.7%

Row | Structure (SMILES) | growth
21 | OCCn1cc(-c2nc(-c3c[nH]c4ncccc34)cs2)c2cc(F)ccc21 | 66.2%
22 | CC1OC(n2c3ccccc3c3c4c(c5c6ccccc6[nH]c5c32)C(=O)N(CCN2CCCC2)C4=O)CC(O)C1O (stereo not given) | 86.5%
23 | COc1ccc(C(C)=O)cc1S(=O)(=O)Nc1c(N)nc(SC)[nH]c1=O | 111%
24 | CCSC(SCC)c1ccc(Cl)cc1 | 116%
25 | N#C/C(=C\c1c(-c2ccccc2)[nH]c2ccccc12)C(N)=O | 111%
26 | O=C1/C(=C/c2cn(-c3ccccc3)nc2-c2ccccc2)SC(=S)N1C1CCCCC1 | 108%
27 | CC1CCN(S(=O)(=O)c2ccc(S(=O)(=O)N3CCCC(c4nc5c(nnn5Cc5cccc(Cl)c5)c(=O)[nH]4)C3)cc2)CC1 (stereo not given) | 46.9%
28 | O=C(Nc1ccc(Oc2cccc(Cl)c2)c(Cl)c1)c1cnccn1 | 43.6%
29 | C/C(Cc1ccc(Cl)cc1)=C(\c1ccc(O)cc1)c1ccc(Cl)cc1 | 90.9%
30 | COc1cc2c(cc1OCCCN1CCN(CCCOc3cc4c(cc3OC)C(=O)N3CC(F)(F)C[C@H]3C=N4)CC1)N=C[C@@H]1CC(F)(F)CN1C2=O | 90.6%
31 | Nc1nc(-c2ccc(Cl)cc2)nc2c1sc(=S)n2-c1ccccc1 | 83.7%
32 | C=CCc1c(O)c(C(=O)/C=C/c2ccccc2)c(OC)c2ccoc12 | 11.5%
33 | CC(C)c1ccc(C(=O)Nc2nc3ccc(O)c(CN(C)C)c3s2)cc1 | 102%
34 | Cc1cc(N2CCN(CCNc3ccnc4cc(Cl)ccc34)CC2)nc(N2CCOCC2)n1 | 83.8%
35 | O=C1C(Cl)=C(NCCCCCCNC2=C(Cl)C(=O)c3ccccc3C2=O)C(=O)c2ccccc21 | 84.5%
36 | O=C1/C(=C/c2ccc([N+](=O)[O-])cc2)COc2ccc(O)cc21 | 109%
37 | CCN(CC)CCCCCNc1cc(OC(=O)c2ccc(Cl)cc2)cc2cccnc12 | 103%
38 | COc1cccc(/C=C2\COc3ccc(O)c(O)c3C2=O)c1 | 57.1%
39 | CN(C)CC1CCC(CN(C)C)C1=O (stereo not given) | 96.8%
40 | COc1ccc(-c2ccc(-c3ccc(C(=N)N)cc3)s2)cc1Cl | 101%
